Laboratory results published in the supplement of paper PMC9492666.
Where a name gives a salt, the structure may show the parent alone.

Experiments:
HCC1937 = experiment: relative cell viability, compound alone, vs DMSO (fraction of DMSO control); higher = less growth inhibition; settings: 72 h
MDA-MB-231 = experiment: as above; settings: 72 h
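Further: viability read out with the CCK-8 kit in 96-well plates, screening a set of 303 compounds acting on lipid metabolism targets.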

Compound	relative cell viability (HCC1937)	relative cell viability (MDA-MB-231)
CCN(CC)C(=O)N1CCN(C)CC1 [Diethylcarbamazine citrate]	0.699	0.856
COc1cccc(CNc2ccc(S(=O)(=O)Nc3nc4ccccc4s3)cc2)c1O	1.01	0.975
C[C@]12C=CC(=O)N[C@@H]1CC[C@@H]1[C@@H]2CC[C@]2(C)[C@@H](C(=O)Nc3cc(C(F)(F)F)ccc3C(F)(F)F)CC[C@@H]12 [Dutasteride]	0.798	0.777
CC(C)(C)c1ccc(-c2nc3ccccc3[nH]2)cc1	0.728	0.612
COc1ccc(-c2c[nH]c3nccc(-c4ccsc4)c23)c(OC)c1	0.993	0.935
CCOC(=O)c1c(NC(=O)CN2CCN(C(=O)c3ccco3)CC2)sc2c1CCC2	0.857	0.967
CCC(CC)CC1(C(=O)Nc2ccccc2SC(=O)C(C)C)CCCCC1 [Dalcetrapib]	1.35	1.06
CC(C)(C)NC(=O)[C@H]1CC[C@H]2[C@@H]3CC[C@H]4NC(=O)C=C[C@]4(C)[C@H]3CC[C@]12C [Finasteride]	1.17	0.934
COc1ccc(-c2coc3cc(OC)ccc3c2=O)cc1 [4',7-Dimethoxyisoflavone]	0.486	0.693
COc1ccc(N(C(=O)Nc2c(C)cccc2C)c2cc(Nc3ccc(N4CCN(C)CC4)cc3)ncn2)c(OC)c1	0.915	1.11
Cc1cc(C)c(S(=O)(=O)Nc2cccc(C(F)(F)F)c2)c(C)c1	1.12	1.18
N[C@@H](Cc1c[nH]cn1)C(=O)O [histidine]	1.05	1.03
CCC(=O)O[C@]1(C(=O)CCl)[C@@H](C)C[C@H]2[C@@H]3C[C@H](F)C4=CC(=O)C=C[C@]4(C)[C@@]3(F)[C@@H](O)C[C@@]21C [Halobetasol Propionate]	1.12	1.13
